For some assays here: Measured potencies and affinities stand elsewhere.
Experiments:
Parameters in all cases: scale not given: direction of the effect not stated beside the values
[1] = molecular target: Protein translocase subunit SecA (Escherichia coli (strain K12)) (UniProt P10408); experiment: Assay to Identify E. coli SecA ATPase Inhibitors; format: functional; settings: 30 µM
[2] = molecular target: T1, Ubiquitin-activating enzyme e1, putative (Leishmania donovani (strain BPK282A1)) (UniProt E9BSI1); experiment: Leishmania donovani Ubiquitin Activating Enzyme (LdE1); format: functional; settings: 30 µM
T1 sequence (whole entry): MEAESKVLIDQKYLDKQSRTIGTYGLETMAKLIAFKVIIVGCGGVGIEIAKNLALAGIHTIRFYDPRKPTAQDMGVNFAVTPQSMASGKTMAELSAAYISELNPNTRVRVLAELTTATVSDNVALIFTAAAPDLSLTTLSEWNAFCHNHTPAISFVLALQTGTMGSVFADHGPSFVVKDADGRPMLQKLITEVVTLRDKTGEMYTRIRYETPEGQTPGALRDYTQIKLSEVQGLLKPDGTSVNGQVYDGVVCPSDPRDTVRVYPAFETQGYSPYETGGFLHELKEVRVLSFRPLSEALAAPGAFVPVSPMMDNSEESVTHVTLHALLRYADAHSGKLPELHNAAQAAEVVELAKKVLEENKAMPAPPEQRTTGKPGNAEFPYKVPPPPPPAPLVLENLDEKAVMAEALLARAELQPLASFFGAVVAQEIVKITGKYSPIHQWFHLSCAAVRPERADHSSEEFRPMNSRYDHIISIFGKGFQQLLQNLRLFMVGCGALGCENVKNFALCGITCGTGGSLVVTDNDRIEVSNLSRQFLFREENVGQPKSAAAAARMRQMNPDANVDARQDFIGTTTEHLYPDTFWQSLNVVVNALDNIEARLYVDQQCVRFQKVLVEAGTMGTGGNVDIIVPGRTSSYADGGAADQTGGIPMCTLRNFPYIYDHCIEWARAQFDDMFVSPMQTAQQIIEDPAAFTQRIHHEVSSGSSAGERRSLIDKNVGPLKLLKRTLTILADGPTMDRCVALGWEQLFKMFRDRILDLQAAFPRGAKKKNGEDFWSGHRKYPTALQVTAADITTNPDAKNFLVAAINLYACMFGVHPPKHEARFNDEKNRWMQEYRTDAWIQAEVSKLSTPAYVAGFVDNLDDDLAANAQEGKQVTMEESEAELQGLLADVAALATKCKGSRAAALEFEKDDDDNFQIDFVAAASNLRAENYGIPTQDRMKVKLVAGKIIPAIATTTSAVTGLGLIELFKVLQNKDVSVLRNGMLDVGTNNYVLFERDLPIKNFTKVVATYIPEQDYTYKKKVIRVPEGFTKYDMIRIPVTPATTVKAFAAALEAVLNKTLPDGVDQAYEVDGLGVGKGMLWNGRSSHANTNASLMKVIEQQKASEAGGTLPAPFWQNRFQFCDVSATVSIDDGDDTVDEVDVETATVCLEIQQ

[3] = molecular target: Sialic acid-binding Ig-like lectin 9 (Homo sapiens) (UniProt Q9Y336); experiment: Hs-Siglec9 ALPHAscreen SOP 20170721; settings: 10 µM
Sequence of Sialic acid-binding Ig-like lectin 9 (Homo sapiens) (Q9Y336 whole entry): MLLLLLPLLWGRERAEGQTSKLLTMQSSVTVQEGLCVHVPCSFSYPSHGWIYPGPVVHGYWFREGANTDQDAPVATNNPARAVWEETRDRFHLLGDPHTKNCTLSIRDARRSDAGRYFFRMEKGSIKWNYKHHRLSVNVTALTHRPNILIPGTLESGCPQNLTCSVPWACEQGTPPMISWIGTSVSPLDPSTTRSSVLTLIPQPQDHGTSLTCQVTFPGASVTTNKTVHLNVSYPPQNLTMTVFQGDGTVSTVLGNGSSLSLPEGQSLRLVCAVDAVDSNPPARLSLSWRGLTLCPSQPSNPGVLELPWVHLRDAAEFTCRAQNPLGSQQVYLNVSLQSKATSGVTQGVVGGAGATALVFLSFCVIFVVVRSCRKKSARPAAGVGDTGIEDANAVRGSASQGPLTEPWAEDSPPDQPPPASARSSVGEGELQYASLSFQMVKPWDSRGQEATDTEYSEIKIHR

Trypanosoma cruzi = experiment: Trypanosoma cruzi phosphomannomutase and mannose-1-phosphate guanylyltransferase assay; format: functional; settings: 10 µM
[4] = molecular target: T2, Arginase-2, mitochondrial (Homo sapiens) (UniProt P78540); experiment: in vitro enzyme assay to detect the production of urea directly proportional to the activity of Arginase II; format: functional; settings: 33.3 µM; also: in the data most compounds retested in dose-response had high values
T2 sequence (whole entry): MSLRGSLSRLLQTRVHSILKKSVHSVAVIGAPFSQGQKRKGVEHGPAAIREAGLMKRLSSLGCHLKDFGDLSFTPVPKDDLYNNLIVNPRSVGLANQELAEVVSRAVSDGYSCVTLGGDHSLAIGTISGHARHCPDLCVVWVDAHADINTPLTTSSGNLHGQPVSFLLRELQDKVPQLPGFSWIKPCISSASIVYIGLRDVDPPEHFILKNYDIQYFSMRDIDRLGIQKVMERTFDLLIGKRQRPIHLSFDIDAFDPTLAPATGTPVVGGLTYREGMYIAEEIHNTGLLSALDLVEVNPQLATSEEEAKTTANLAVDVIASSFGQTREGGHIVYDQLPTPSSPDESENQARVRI

[5] = molecular target: T3, Proteasome subunit beta (Trypanosoma cruzi) (UniProt O96673); experiment: Trypanosoma cruzi proteasome chymotrypsin-like activity (TcProtChymo) assay.; also: in the data most compounds retested in dose-response had high values; format: functional; settings: 9.37 µM
T3 sequence (whole entry): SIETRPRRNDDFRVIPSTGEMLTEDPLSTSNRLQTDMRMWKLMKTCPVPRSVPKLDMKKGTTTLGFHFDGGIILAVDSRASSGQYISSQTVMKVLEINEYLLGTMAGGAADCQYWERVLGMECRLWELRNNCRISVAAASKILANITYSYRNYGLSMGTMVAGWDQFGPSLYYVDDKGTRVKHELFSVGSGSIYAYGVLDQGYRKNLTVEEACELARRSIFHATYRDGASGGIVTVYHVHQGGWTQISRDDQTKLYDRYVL

Homo sapiens = organism: Homo sapiens; experiment: To identify inhibition of the IFN signalling (Jak-Stat) pathway via expression of an eGFP reporter gene under the control of an IFN-stimulated response element (ISRE) containing MxA promoter.; format: functional; settings: 30 µM
[6] = molecular target: T4, Tyrosyl-tRNA synthetase, putative (Trypanosoma cruzi (strain CL Brener)) (UniProt Q4DSP6); experiment: Trypanosoma cruzi tyrosyl tRNA synthetase (TcYRS) _High Tyrosine SOP; format: functional; settings: 30 µM; also: in the data most compounds retested in dose-response had high values
T4 sequence (whole entry): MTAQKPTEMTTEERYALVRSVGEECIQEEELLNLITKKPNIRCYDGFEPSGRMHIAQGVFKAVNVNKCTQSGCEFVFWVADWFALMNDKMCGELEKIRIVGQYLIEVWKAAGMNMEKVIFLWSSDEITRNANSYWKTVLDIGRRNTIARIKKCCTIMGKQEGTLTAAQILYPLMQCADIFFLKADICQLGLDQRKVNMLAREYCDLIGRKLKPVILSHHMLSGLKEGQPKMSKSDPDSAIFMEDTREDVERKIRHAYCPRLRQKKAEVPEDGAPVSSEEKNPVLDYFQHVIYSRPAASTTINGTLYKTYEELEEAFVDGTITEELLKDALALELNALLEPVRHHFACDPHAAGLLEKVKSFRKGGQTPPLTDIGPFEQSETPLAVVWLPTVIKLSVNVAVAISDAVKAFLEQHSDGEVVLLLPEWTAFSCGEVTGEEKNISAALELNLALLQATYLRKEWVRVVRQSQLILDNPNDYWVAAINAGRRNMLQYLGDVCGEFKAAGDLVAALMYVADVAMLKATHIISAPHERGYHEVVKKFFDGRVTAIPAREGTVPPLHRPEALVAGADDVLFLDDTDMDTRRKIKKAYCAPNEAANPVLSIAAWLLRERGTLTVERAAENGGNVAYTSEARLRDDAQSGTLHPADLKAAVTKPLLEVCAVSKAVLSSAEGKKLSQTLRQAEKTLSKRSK

[7] = molecular target: T4, Tyrosyl-tRNA synthetase, putative (Trypanosoma cruzi (strain CL Brener)); experiment: Trypanosoma cruzi tyrosyl tRNA synthetase (TcYRS) SOP; format: functional; settings: 30 µM
[8] = molecular target: Chromo domain-containing protein 1 (Saccharomyces cerevisiae (strain ATCC 204508 / S288c) (Baker's yeast)) (UniProt P32657); experiment: ScCHD-1 Enzyme Inhibition Assay; format: functional; settings: 30 µM; also: in the data most compounds retested in dose-response had high values
Sequence of Chromo domain-containing protein 1 (Saccharomyces cerevisiae (strain ATCC 204508 / S288c) (Baker's yeast)) (P32657 whole entry, the tested form may be a part): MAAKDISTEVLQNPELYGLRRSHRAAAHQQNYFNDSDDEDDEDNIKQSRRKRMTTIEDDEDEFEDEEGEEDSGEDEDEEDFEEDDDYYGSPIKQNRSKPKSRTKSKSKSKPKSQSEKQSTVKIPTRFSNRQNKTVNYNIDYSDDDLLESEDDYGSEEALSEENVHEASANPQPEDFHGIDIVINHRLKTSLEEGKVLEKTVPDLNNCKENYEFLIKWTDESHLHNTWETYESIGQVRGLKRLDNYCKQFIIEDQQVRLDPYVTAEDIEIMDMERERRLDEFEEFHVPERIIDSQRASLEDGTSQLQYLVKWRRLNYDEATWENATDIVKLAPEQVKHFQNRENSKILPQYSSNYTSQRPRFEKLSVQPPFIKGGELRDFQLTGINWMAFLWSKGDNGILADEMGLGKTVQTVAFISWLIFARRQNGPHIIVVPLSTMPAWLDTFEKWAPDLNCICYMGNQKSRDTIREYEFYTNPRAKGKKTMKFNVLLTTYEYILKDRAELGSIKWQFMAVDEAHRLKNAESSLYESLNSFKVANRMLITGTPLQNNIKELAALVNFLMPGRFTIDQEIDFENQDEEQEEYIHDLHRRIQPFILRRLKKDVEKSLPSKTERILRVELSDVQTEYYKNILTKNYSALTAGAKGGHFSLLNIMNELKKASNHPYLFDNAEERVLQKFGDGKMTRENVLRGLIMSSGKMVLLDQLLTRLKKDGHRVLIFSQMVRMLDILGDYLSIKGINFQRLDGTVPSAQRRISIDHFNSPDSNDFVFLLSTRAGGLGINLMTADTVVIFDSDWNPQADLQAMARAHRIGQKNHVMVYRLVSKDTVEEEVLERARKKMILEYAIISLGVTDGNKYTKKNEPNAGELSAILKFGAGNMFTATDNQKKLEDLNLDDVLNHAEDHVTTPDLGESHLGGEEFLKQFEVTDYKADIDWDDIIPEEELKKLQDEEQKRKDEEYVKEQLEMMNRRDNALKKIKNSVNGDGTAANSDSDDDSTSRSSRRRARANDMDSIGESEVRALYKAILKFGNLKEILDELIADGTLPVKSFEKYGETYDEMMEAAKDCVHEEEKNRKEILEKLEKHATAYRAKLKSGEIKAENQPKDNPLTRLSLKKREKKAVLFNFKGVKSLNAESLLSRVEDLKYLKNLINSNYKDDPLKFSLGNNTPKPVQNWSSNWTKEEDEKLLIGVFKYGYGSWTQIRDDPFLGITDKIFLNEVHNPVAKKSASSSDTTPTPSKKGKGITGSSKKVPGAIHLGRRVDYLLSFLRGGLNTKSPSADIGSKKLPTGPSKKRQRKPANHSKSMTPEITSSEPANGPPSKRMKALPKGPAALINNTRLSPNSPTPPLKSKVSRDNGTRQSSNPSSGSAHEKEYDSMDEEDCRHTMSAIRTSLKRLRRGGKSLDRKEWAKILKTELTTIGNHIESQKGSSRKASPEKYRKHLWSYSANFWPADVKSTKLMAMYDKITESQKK

Sequence of Protein translocase subunit SecA (Escherichia coli (strain K12)) (P10408 whole entry): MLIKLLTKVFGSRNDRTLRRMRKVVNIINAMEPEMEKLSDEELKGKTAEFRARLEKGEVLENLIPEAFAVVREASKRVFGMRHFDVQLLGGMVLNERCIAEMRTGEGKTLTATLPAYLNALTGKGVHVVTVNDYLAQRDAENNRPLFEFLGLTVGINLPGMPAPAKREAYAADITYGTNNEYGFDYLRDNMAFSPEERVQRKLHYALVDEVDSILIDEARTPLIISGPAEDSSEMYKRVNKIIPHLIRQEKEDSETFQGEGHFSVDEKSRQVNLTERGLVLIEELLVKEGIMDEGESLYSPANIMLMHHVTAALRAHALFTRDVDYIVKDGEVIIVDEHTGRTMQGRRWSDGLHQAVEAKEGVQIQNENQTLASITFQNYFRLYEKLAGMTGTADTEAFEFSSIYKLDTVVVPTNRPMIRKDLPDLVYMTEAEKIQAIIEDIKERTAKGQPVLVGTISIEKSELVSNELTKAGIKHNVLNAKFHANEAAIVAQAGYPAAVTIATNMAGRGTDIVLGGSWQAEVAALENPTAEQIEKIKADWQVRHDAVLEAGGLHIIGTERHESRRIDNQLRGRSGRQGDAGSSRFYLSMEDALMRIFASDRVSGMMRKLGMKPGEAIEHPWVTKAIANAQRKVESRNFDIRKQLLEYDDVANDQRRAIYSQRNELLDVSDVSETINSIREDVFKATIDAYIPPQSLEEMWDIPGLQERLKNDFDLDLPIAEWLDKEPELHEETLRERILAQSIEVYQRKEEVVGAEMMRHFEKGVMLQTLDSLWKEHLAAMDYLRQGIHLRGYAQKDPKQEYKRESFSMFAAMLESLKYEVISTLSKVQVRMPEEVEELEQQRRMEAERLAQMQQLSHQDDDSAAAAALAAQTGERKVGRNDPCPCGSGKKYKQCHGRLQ

| Compound | Percent Effect [1] | Percent Effect [2] | Percent Effect [3] | Percent Effect (Trypanosoma cruzi) | Percent Effect [4] | Percent Effect [5] | Percent Effect (Homo sapiens) | Percent Effect [6] | Percent Effect [7] | Percent Effect [8] |
| --- | --- | --- | --- | --- | --- | --- | --- | --- | --- | --- |
| CN(C)c1ccccc1C(=O)N1C[C@@H](CN2CCOCC2)[C@@H](CO)C1 | -7.18% | 5.41% | 5.57% | 6.69% | -0.35% | 18.3% | 22.3% | 7.98% | 19.5% | -2.44% |
| CNC(=O)CN1CCCC12CCN(C(=O)c1ccsc1)CC2 | -4.84% | 27.3% | 3.61% | 3.94% | -1.83% | 5.06% | 1.81% | 6.76% | -92.5% | -11.2% |
| CN1CCN(C[C@@H]2CN(C(=O)c3ccccc3C#N)C[C@@H]2CO)CC1 | -3.4% | 10.8% | 10.3% | 7.86% | 0.35% | 3.42% | 7.14% | 4.79% | 9.76% | 0.408% |
| Cn1cc(-c2nnn3c2COC(CNCc2nccs2)C3)cn1 (stereo not given) | -3.81% | 11.7% | 1% | 4.19% | 10.5% | 11.6% | 6.11% | 5.79% | 17.9% | 8.68% |
| CSc1ccc(Cl)c(C(=O)N2CCCC(CNS(C)(=O)=O)C2)c1 (stereo not given) | 0.802% | 26% | -6.07% | 1.12% | -14.6% | 18.2% | 13% | 1.96% | 28.2% | -11.3% |
| COCC(C)N(C)C(=O)c1nc(S(C)(=O)=O)n2ccccc12 (stereo not given) | -8.81% | 2.56% | -5.8% | -2.35% | -2.05% | -0.256% | 24.6% | 5.26% | 8.43% | -0.536% |
| Cc1nn(C)c(Cl)c1CNCc1ccc(OCC(N)=O)cc1 | -6.28% | 10.7% | 0.0227% | 4.42% | 2.22% | 10.9% | 16.6% | 1.58% | 12.8% | -10.2% |
| C[C@@H]1C(=O)NC[C@H]2CN(CCc3ccccc3)C[C@H]21 | -0.103% | 16.9% | 0.474% | 1.5% | 2.74% | 11.4% | 2.51% | 11.6% | 20% | -8.42% |
| CC1CCCN(C(=O)c2cccc(CS(C)(=O)=O)c2)C1 (stereo not given) | 0.484% | 15.4% | -22.1% | 2.72% | -0.41% | 22.4% | 6.02% | 4.31% | 22.9% | 20.9% |
| CCN1CCN(CC(C)(O)c2cccc(C(F)(F)F)c2)CC1 (stereo not given) | -5.15% | 5.2% | 14.6% | -3.92% | -3.48% | 0.175% | -14.6% | 2.94% | -2.35% | -0.754% |
| c1ccc(-n2ncc(CN3CCCC3Cn3cccn3)n2)cc1 (stereo not given) | -6.8% | -13% | 24.4% | -2.61% | -0.205% | 5.44% | 1.65% | -1.96% | -2.35% | 3.05% |
| COCC1CN(CC2CC2)Cc2nn(C)cc21 (stereo not given) | -8.74% | -1.3% | -2.43% | -6.91% | 2.02% | 10.5% | 4.75% | 1.58% | -5.13% | -3.01% |
| CN(C)C(=O)CN1C(=O)CCC12CCN(Cc1cccn1C)CC2 | -0.209% | -1.3% | 0.456% | 3% | -0.913% | 11.9% | 7.89% | 10.6% | 20% | -9.53% |
| CCCn1nc2c(cc1=O)CN(CC(=O)Nc1ccncc1)CC2 | -3.45% | 10.4% | 6.89% | -3.17% | 2.25% | 17.2% | 3.95% | 3.92% | 11.8% | -14.2% |
| Cc1cccc(C(=O)N2CCCN(Cc3cnn(C)c3)CC2)n1 | -0.00911% | -5.13% | 4.36% | 1.6% | 6.15% | -6.74% | 13.4% | -0.478% | 1.21% | -3.37% |
| COCCNC(=O)Nc1ccc(F)c(C(N)=O)c1 | 2.83% | 15.6% | -5.71% | -5.04% | 0.615% | 8.42% | 8.95% | 9.8% | 16.5% | -12.2% |
| Cc1cc(C)c(OCC(=O)NS(=O)(=O)c2c(C)noc2C)c(C)c1 | -3.67% | -2.56% | -14.2% | 5.54% | 1.23% | 1.11% | 7.01% | 1.44% | 10.8% | 1.12% |
| Cc1ccc(C(=O)N2CCN(Cc3ccsc3)CC2)n1C | -2.67% | 5.33% | 2.26% | -1.61% | 0.887% | 5.34% | -8.24% | 5.79% | 7.69% | -6.68% |
| CCn1cc(NC(=O)NCc2ccc3c(c2)OCCO3)cn1 | -3.41% | 20.8% | 4.42% | -2.98% | 4.3% | 7.37% | 12.6% | 11.8% | 21.2% | -7.59% |
| O=C1CC(c2ccncc2)C2(CCN(CCO)CC2)N1 (stereo not given) | -2.64% | 3.9% | -0.555% | 5.55% | -3.64% | 8.91% | -9.49% | -0.526% | 2.56% | 17.5% |
| O=C(NCC1CC1)[C@H]1C[C@H]2OCC[C@H]2N(Cc2ccsc2)C1 | -6.05% | -3.9% | -0.139% | -1.85% | -6.07% | 2.38% | -7.12% | -2.63% | 0% | -0.205% |
| CC(C)c1nc(CN(C)C2CCN(CCNS(C)(=O)=O)C2)no1 (stereo not given) | -0.486% | 15.6% | -6.45% | -5.78% | -11.7% | 12.5% | 12.2% | 3.92% | 7.06% | -13% |
| CCn1nc(C)c(CCNC(=O)C2CCCN(C(=O)N(C)C)C2)c1C (stereo not given) | -5.72% | 0% | -0.0434% | -2.04% | 1.05% | 14.6% | 8.52% | 3.72% | 4.88% | -3.32% |

— ChEMBL document CHEMBL3988442, “University of Dundee, Small-Polar-MMV Screening Library” (2021)
